{
  "source": "ChEMBL document CHEMBL4888484",
  "about": "“Replenishing the malaria drug discovery pipeline: Screening and hit evaluation of the MMV Hit Generation Library 1 (HGL1) against asexual blood stage Plasmodium falciparum ,using a nano luciferase reporter read-out” (2022)",
  "note": "About 540 (0.36%) of roughly 150,000 compounds showed an effect of 50% or more. What follows is part of a selection rich in strong results, with near analogues and random picks from the rest.",
  "data": [
    {"tested_on": "Plasmodium falciparum", "experiment": "Primary screen in NF54 nanoGlo assay, in single point, at 2uM, 72h; a lower Z score goes with more inhibition", "format": "functional, Erythrocyte", "conditions": "timepoint 72 hour", "units": {"% Inhibition": "%"}, "values": [
      {"molecule": "O=C(NCCc1n[nH]c(=O)[nH]1)c1c(F)cc(Br)cc1F", "% Inhibition": -3, "Z score": 0.32},
      {"molecule": "Cc1cc(C)cc(N(CCC#N)C(=O)CN2CCC[C@H]2c2ccc3c(c2)OCCCO3)c1", "% Inhibition": -2, "Z score": 0.18},
      {"molecule": "COC[C@H]1CN(C)CC12CCN(C(=O)Cc1ccc(Cl)cc1)CC2", "% Inhibition": 9, "Z score": -1.07},
      {"molecule": "C[C@@H](CO)N(C)S(=O)(=O)[C@H]1C[C@@H]1c1ccc(Br)cc1", "% Inhibition": 1, "Z score": -0.19},
      {"molecule": "CC(Nc1ccc(C#N)nc1)C1CCCOC1", "note": "(stereo unspecified)", "% Inhibition": 1, "Z score": -0.15},
      {"molecule": "Cc1ccccc1NC(=O)[C@H]1c2cccc[n+]2CC(=O)N1c1ccc2c(c1)OCO2", "% Inhibition": -9, "Z score": 1.37},
      {"molecule": "Fc1ccc(C2=C[C@@H](c3ccc(Cl)cc3)N3N=C(c4ccc(Cl)cc4)NC3=N2)cc1", "% Inhibition": 96, "Z score": -14.66},
      {"molecule": "CC[n+]1c(/C=C/N(C)c2ccccc2)oc2ccc(-c3ccccc3)cc21", "% Inhibition": 88, "Z score": -9.92},
      {"molecule": "CC(C)c1nccn1CC(=O)N(C)[C@@H](C)c1ccc(F)c(F)c1", "% Inhibition": -1, "Z score": 0.13},
      {"molecule": "Cc1cc(C)c(NC(=O)OCc2cccc3cccnc23)c(C)c1", "% Inhibition": 88, "Z score": -13.23},
      {"molecule": "Cc1cc(-c2cncc(CN3CCCCC3)c2)ccc1F", "% Inhibition": 50, "Z score": -1.27},
      {"molecule": "O=C(CCc1c(F)cccc1Cl)N1CC(Nc2cnccn2)C1", "% Inhibition": -6, "Z score": 0.7},
      {"molecule": "CC1(C)CN(Cc2nnc(C3CC3)o2)CCN1Cc1ccccc1", "% Inhibition": -3, "Z score": 0.43},
      {"molecule": "COc1ccc(-c2cc3n(n2)CCC(=O)N3Cc2ccc(C(=O)NCCN3CCCCC3)cc2)cc1", "% Inhibition": 10, "Z score": -1.2},
      {"molecule": "O=C(Nc1cnc(-n2ccnc2)nc1)c1ccc(F)cc1", "% Inhibition": -18, "Z score": 2.84},
      {"molecule": "Cc1ncsc1CCNC(=O)[C@H]1CCN(c2ccc(C(F)(F)F)cn2)C1", "% Inhibition": -4, "Z score": 0.7},
      {"molecule": "Oc1cc(-c2ccc(F)cc2)nn1-c1nc2ccccc2[nH]1", "% Inhibition": 36, "Z score": -4.09},
      {"molecule": "CCOC(=O)N1CCC(n2ccnc2-c2nccn2C(C)C)CC1", "% Inhibition": -11, "Z score": 1.32},
      {"molecule": "NC(=O)c1ccccc1NC(=O)C1CCN(c2cc(N3CCCC3)ncn2)CC1", "% Inhibition": 7, "Z score": -1.36},
      {"molecule": "CCN(CC)c1nc2cc(C(=O)NCc3ccc(C)cc3)ccc2c(=O)n1Cc1ccccc1", "% Inhibition": 5, "Z score": -0.78},
      {"molecule": "COC(=O)c1ccc(C)c(NC(=O)c2cn(C)cn2)c1O", "% Inhibition": -2, "Z score": 0.17},
      {"molecule": "COc1ccccc1N(CC(=O)N[C@H](C)c1ccccc1)S(=O)(=O)c1ccc(C)cc1", "% Inhibition": 1, "Z score": -0.13},
      {"molecule": "CC(NS(=O)(=O)N(C)C(C)C)C1CCCO1", "note": "(stereo unspecified)", "% Inhibition": -8, "Z score": 1.17},
      {"molecule": "Cc1ccc(CNC(=O)CCNc2c(-c3cccc(F)c3)nc3cnccn23)o1", "% Inhibition": -18, "Z score": 2.57},
      {"molecule": "Cc1cnc([C@H](C)N2CCC(S(=O)(=O)N3CCCC3)CC2)o1", "% Inhibition": -14, "Z score": 2.67},
      {"molecule": "O=C1Cc2cc(S(=O)(=O)Nc3ccccc3C(=O)NCc3ccco3)ccc2N1", "% Inhibition": -32, "Z score": 3.76},
      {"molecule": "O=C(O)[C@H]1CCN(C(=O)Cn2c(COc3ccccc3)nc3ccccc32)C1", "% Inhibition": -10, "Z score": 0.93},
      {"molecule": "COc1ccc(NC(=O)CN2C(=O)[C@H]3CCCC3=Nc3ccccc32)cc1", "% Inhibition": 1, "Z score": -0.17},
      {"molecule": "COc1cc(C(=O)Nc2ccc3sc(NC(=O)c4cc(OC)c(OC)c(OC)c4)nc3n2)cc(OC)c1OC", "% Inhibition": 101, "Z score": -16.35},
      {"molecule": "CC(=O)Nc1ccc(-c2nc(-c3cccnn3)no2)c(C)c1", "% Inhibition": -22, "Z score": 2.61},
      {"molecule": "COc1ccc2c(c1)C1(CC1)CN(C(=O)Nc1ccnnc1C)C2", "% Inhibition": -11, "Z score": 2.25},
      {"molecule": "Cc1cc(C(=O)NCCOc2ccccc2)c(C)s1", "% Inhibition": -17, "Z score": 2.3},
      {"molecule": "OCCN(CCO)c1ccc2ccccc2c1", "% Inhibition": 7, "Z score": -0.86},
      {"molecule": "COc1ccc(Cn2nnc3cc(C(=O)Nc4ccc(C)cc4C)ccc32)cc1", "% Inhibition": -2, "Z score": 0.34},
      {"molecule": "CCOC1(c2nc(Cc3conc3C)no2)CCCC1", "% Inhibition": 6, "Z score": -0.78},
      {"molecule": "CC(C)(C)[C@H]1CCc2c(sc(NC(=O)C3(F)C(F)(F)C(F)(F)C(F)(F)C(F)(F)C3(F)F)c2C#N)C1", "% Inhibition": 77, "Z score": -6.03},
      {"molecule": "O=c1[nH]nc(Cn2ccnc2)n1Cc1ccc(Cl)cc1Cl", "% Inhibition": 0, "Z score": -0.08},
      {"molecule": "Cc1c(F)cccc1C(=O)N(C)Cc1cc(C2CC2)on1", "% Inhibition": 1, "Z score": -0.14},
      {"molecule": "COc1ccc([C@@H]2C=C(c3ccc(Cl)cc3)N=C3NC(NC(=O)c4ccccc4OC)=NN32)cc1", "% Inhibition": 96, "Z score": -8.52},
      {"molecule": "O=C1C[C@@H](C(=O)N2CC(Cc3ccoc3)C2)NC(=O)N1", "% Inhibition": -12, "Z score": 1.39},
      {"molecule": "CCn1ccc(C(=O)N2CCCN(Cc3c(C)noc3C)CC2)n1", "% Inhibition": -3, "Z score": 0.35},
      {"molecule": "COc1ccc(-c2nn(-c3ccccc3F)cc2CN2CCOCC2)cc1", "% Inhibition": -19, "Z score": 3.28},
      {"molecule": "CNc1nc(N2C[C@H](C)[C@@](O)(C3CC3)C2)nc2c1CCC2", "% Inhibition": 100, "Z score": -0.11},
      {"molecule": "CCOc1cc(CNC2CCCC2)cc(Br)c1OCC(=O)Nc1ccccc1OC", "% Inhibition": -12, "Z score": 1.42},
      {"molecule": "CCN1C(=O)c2ccccc2N2C(=O)CC[C@@]12C(=O)Nc1cccc(OC)c1", "% Inhibition": 92, "Z score": -11.06},
      {"molecule": "CN(C)CCN(Cc1ccsc1)C(=O)c1cc2cc(F)ccc2[nH]1", "% Inhibition": -5, "Z score": 0.68},
      {"molecule": "O=C(c1cccc(-n2cnnn2)c1)N1CCn2c1nc1ccccc12", "% Inhibition": 2, "Z score": -0.23},
      {"molecule": "CC(=O)Nc1ncc(Br)cc1C", "% Inhibition": 33, "Z score": -0.41},
      {"molecule": "CCC1=C(c2ccc(C)cc2)S(=O)(=O)N=C1N1CCC(C(=O)NCCN2CCCC[C@@H]2C)CC1", "% Inhibition": 53, "Z score": -6.49},
      {"molecule": "Cc1cc(C)c(C(=O)NCC#C[C@@H]2CCCCO2)c(C)n1", "% Inhibition": -23, "Z score": 2.49},
      {"molecule": "O=C(Nc1cnc2c(c1)COCC2)c1cccc(OC(F)F)c1", "% Inhibition": -1, "Z score": 0.19},
      {"molecule": "CCN(Cc1noc(C2CCC2)n1)Cc1ccccc1C#N", "% Inhibition": -1, "Z score": 0.12},
      {"molecule": "CN(C)C1(CC2CC2)CCN(Cc2cccc(C#N)c2)CC1", "% Inhibition": -3, "Z score": 0.54},
      {"molecule": "COc1ccc(CN2C(=O)Cc3ccccc3[C@@H](C(=O)O)[C@@H]2c2ccccc2)c(OC)c1", "% Inhibition": 0, "Z score": -0.05},
      {"molecule": "Cc1cccc2ncnc(N(C)C3CC[S+]([O-])CC3)c12", "note": "(stereo unspecified)", "% Inhibition": 3, "Z score": -0.52},
      {"molecule": "O=C(NCC1CCOCC1)c1ccc(-c2ccc(Cl)cn2)cc1", "% Inhibition": 7, "Z score": -1.01},
      {"molecule": "CC(C)(C)[C@H]1CCc2c(sc(NC(=O)CN3CCCC3)c2C#N)C1", "% Inhibition": 10, "Z score": -1.29},
      {"molecule": "O=C(CNC(=O)c1cnccn1)NCCc1c[nH]c2ccc(F)cc12", "% Inhibition": -5, "Z score": 0.67},
      {"molecule": "c1ccc(-c2nnc(-c3cccnc3NCc3cccs3)o2)cc1", "% Inhibition": -5, "Z score": 0.8},
      {"molecule": "COc1ccc(-c2cc(OC(F)(F)F)ccc2O)nn1", "% Inhibition": -8, "Z score": 1.53},
      {"molecule": "CC(=O)NC1CCN(Cc2cc(C)nc3ccccc23)CC1", "% Inhibition": -6, "Z score": 0.83},
      {"molecule": "COc1ccc(OC)c(-n2c(-c3ccccc3)cc(C(=O)N3CCN(Cc4ccccc4)CC3)c2C)c1", "% Inhibition": -8, "Z score": 1.09},
      {"molecule": "CC1CCC(C(C)C)C(OC(=O)COC(=O)c2ccncc2)C1", "note": "(stereo unspecified)", "% Inhibition": -10, "Z score": 1.31},
      {"molecule": "COc1nccc2c(NCc3cn(C(C)(C)C)nn3)cccc12", "% Inhibition": 5, "Z score": -1},
      {"molecule": "O=C1N[C@@H](c2cccc(OCc3ccccc3)c2)Nc2c1sc(=S)n2-c1ccccc1", "% Inhibition": -12, "Z score": 1.31},
      {"molecule": "O=C(NC1CC1)c1ccccc1C(=O)c1ccc(F)cc1", "% Inhibition": -8, "Z score": 1.02},
      {"molecule": "O=C(NC1(c2ncon2)CCOCC1)c1cc2ccccn2c1", "% Inhibition": -4, "Z score": 0.42},
      {"molecule": "COc1cc(C)c(-c2ccc(C(=O)N3CCCCCC3)cc2)cn1", "% Inhibition": -10, "Z score": 1.56},
      {"molecule": "COCC1(CNC(=O)c2ccc(-c3ccncc3C)cc2)CCC1", "% Inhibition": 8, "Z score": -1},
      {"molecule": "Cc1ccc(NC(=O)N2CC[C@H](N3CCN(C)CC3)[C@H](CCC(=O)O)C2)c(C)c1", "% Inhibition": 16, "Z score": -2.12},
      {"molecule": "O=C(CCc1ccc(Cl)c(C(F)(F)F)c1)N1CC[C@H](N2CCc3ccccc3C2)C1", "% Inhibition": 50, "Z score": -7.74},
      {"molecule": "Cc1noc(CCCC(=O)N2CCN(C3CCCC3O)CC2)n1", "note": "(stereo unspecified)", "% Inhibition": -26, "Z score": 3},
      {"molecule": "COc1ccc(-c2cc3n(n2)C[C@@](C)(C(=O)NCc2ccccc2OC)N(c2ccc(C)cc2)C3=O)cc1", "% Inhibition": -4, "Z score": 0.55},
      {"molecule": "CCC1=C(c2ccc(C)cc2)S(=O)(=O)N=C1N1CCC(C(=O)NCCCc2ccccc2)CC1", "% Inhibition": -9, "Z score": 1.6},
      {"molecule": "CCN(Cc1csc(C)n1)C[C@H]1CCCCO1", "% Inhibition": 2, "Z score": -0.27},
      {"molecule": "CCOC(=O)NCCC(=O)NCCC[C@H]1CCCCO1", "% Inhibition": -4, "Z score": 0.49},
      {"molecule": "COCCN(CCOC)C[C@H](O)Cn1c(-c2ccccc2)c(-c2ccccc2)c2cc(C)ccc21", "% Inhibition": 0, "Z score": 0.06},
      {"molecule": "COc1ccccc1C(=O)C(=O)NC1CC(C)(C)NC(C)(C)C1", "% Inhibition": -6, "Z score": 0.73}
    ]}
  ]
}
